Assay results: the supplement of paper PMC11732987, “Enantioselective OTUD7B fragment discovery through chemoproteomics screening and high-throughput optimisation” (Communications Chemistry, 2025)
Unmarked numbers belong to inactive results.

Assays:
Assay in all cases: log2 ratio of Biotin-Ahx-Ub-VS probe labelling (fragment/DMSO); higher = less target engagement (more negative = stronger competition), active = hit call of the paper (q ≤ 0.05, log2 ratio ≤ -1)
Conditions in all cases: compound concentration: 200 uM; treatment time: 3 h
USP42 = molecular target: T1, USP42 (UniProt Q9H9J4)
T1 sequence (whole entry): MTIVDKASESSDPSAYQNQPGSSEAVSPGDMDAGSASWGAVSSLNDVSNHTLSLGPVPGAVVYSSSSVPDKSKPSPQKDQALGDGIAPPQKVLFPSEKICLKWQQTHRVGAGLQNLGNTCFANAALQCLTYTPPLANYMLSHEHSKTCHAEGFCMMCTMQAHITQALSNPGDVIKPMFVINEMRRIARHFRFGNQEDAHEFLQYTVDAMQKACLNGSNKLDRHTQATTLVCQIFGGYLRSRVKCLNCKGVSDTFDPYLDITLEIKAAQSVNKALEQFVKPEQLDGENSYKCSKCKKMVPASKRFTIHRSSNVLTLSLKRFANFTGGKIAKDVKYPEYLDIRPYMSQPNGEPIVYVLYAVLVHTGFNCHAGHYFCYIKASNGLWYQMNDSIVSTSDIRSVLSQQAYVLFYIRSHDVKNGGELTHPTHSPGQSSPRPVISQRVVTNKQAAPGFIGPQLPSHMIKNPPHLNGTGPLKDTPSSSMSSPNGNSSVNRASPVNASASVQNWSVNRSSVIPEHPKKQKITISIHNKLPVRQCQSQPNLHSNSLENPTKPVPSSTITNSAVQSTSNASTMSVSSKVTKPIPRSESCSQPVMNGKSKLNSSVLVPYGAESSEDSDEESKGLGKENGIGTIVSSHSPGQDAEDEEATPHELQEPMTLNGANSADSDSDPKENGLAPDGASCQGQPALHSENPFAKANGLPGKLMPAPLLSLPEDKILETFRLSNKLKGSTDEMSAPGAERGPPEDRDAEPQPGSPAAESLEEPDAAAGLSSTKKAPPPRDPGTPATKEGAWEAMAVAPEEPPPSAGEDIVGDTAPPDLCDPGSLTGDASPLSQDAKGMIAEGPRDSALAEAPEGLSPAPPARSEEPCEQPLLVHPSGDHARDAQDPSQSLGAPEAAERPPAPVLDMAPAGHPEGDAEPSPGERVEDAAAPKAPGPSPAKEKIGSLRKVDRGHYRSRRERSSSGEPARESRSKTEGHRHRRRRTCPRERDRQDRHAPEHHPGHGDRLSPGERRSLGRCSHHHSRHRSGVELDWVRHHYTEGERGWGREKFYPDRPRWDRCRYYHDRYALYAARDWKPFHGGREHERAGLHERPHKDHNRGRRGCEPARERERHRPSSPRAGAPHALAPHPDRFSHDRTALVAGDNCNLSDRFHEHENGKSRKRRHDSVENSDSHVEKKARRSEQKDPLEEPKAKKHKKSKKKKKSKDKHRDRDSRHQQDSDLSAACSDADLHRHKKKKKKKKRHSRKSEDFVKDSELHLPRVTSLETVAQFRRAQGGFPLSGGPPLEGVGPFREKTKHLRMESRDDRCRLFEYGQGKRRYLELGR
Outline: (§1)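 Labelled DUBs from HEK293T lysate were NeutrAvidin-enriched, digested with LysC and trypsin, and run by diaPASEF LC-MS/MS. Before that, each 495 µg sample in Tris/CHAPS/IGEPAL buffer with protease inhibitors was treated in triplicate with fragment at 200 µM or vehicle for 3 h, then with Biotin-Ahx-Ub-VS at 0.5 µM final for 1 h. Values are average log2 ratios of fragment over vehicle by unpaired t-test, based on global-median-normalised Spectronaut label-free quantities from proteins with ≥2 unique peptides.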

USP46 = USP46 (UniProt P62068)
Sequence of USP46 (P62068 whole entry): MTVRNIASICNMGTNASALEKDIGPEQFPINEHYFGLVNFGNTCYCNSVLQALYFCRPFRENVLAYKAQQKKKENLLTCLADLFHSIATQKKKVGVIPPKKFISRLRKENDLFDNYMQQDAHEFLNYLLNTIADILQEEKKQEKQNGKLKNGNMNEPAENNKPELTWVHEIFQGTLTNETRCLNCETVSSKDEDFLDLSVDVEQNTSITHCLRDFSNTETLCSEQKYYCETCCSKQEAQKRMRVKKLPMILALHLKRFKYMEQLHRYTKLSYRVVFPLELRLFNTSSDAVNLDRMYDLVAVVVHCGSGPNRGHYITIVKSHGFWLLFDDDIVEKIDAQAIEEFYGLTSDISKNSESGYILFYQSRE
Outline: as §1

USP47 = molecular target: T2, USP47 (UniProt Q96K76)
T2 sequence (whole entry): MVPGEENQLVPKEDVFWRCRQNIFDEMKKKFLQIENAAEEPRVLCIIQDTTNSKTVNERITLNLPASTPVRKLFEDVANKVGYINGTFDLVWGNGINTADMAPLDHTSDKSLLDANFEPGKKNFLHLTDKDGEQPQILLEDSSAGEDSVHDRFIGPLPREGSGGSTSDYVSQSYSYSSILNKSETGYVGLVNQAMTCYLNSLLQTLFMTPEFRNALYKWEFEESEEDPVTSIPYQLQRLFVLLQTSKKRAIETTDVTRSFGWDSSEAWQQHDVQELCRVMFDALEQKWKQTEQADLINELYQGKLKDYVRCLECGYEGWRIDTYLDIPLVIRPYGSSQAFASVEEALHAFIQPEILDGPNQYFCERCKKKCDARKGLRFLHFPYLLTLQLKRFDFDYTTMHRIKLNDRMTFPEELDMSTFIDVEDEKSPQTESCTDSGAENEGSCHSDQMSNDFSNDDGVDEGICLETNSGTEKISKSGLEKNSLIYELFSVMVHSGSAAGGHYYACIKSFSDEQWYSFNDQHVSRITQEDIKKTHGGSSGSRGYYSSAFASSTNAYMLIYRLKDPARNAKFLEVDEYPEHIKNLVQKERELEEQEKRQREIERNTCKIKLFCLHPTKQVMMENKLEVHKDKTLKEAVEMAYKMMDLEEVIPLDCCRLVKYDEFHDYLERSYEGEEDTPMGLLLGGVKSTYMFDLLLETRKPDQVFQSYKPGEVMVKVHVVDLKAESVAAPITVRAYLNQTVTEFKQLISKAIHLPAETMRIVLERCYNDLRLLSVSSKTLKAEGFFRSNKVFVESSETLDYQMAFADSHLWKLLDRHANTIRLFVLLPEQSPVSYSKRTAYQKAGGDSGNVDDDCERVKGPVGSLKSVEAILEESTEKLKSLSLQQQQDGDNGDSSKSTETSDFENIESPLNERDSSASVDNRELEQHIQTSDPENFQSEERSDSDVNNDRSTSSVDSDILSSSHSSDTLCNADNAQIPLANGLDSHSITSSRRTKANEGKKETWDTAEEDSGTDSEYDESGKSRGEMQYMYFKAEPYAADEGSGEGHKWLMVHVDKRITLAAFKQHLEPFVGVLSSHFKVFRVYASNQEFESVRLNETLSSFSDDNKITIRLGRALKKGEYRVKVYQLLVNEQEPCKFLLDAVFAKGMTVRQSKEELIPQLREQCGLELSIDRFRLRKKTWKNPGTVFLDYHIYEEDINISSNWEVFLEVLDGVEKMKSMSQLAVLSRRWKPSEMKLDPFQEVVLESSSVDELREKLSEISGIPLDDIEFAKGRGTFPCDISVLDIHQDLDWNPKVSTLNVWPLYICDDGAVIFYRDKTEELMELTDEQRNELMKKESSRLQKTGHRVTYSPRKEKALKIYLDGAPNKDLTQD
Outline: as §1

USP48 = molecular target: T3, USP48 (UniProt Q86UV5)
T3 sequence (whole entry): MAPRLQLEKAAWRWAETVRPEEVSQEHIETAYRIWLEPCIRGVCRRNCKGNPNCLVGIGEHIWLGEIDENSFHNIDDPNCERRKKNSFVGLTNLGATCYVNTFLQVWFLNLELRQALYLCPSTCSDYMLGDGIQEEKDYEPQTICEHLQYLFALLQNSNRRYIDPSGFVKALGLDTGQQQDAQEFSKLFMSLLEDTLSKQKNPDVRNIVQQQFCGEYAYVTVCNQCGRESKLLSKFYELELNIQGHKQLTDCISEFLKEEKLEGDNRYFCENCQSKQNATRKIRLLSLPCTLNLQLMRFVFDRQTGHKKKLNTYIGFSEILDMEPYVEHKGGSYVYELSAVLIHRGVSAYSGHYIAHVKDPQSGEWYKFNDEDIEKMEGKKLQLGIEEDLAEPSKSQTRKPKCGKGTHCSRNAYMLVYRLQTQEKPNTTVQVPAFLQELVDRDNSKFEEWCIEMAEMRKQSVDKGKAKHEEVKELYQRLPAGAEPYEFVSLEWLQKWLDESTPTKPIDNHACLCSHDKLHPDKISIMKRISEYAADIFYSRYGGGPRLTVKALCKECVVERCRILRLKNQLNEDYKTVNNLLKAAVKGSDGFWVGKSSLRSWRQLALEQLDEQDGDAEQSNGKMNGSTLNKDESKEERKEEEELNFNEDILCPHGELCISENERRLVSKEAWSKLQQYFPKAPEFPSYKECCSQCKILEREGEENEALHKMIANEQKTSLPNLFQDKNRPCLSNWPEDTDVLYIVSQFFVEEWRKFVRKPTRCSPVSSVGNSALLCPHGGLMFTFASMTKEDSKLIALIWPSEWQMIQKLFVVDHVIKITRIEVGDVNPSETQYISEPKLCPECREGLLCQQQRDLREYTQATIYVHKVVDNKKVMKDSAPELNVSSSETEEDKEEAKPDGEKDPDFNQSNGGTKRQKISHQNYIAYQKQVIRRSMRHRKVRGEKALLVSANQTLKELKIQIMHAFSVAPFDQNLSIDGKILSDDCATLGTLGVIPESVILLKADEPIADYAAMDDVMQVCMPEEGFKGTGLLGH
Outline: as §1

USP5 = molecular target: T4, USP5 (UniProt P45974)
T4 sequence (whole entry): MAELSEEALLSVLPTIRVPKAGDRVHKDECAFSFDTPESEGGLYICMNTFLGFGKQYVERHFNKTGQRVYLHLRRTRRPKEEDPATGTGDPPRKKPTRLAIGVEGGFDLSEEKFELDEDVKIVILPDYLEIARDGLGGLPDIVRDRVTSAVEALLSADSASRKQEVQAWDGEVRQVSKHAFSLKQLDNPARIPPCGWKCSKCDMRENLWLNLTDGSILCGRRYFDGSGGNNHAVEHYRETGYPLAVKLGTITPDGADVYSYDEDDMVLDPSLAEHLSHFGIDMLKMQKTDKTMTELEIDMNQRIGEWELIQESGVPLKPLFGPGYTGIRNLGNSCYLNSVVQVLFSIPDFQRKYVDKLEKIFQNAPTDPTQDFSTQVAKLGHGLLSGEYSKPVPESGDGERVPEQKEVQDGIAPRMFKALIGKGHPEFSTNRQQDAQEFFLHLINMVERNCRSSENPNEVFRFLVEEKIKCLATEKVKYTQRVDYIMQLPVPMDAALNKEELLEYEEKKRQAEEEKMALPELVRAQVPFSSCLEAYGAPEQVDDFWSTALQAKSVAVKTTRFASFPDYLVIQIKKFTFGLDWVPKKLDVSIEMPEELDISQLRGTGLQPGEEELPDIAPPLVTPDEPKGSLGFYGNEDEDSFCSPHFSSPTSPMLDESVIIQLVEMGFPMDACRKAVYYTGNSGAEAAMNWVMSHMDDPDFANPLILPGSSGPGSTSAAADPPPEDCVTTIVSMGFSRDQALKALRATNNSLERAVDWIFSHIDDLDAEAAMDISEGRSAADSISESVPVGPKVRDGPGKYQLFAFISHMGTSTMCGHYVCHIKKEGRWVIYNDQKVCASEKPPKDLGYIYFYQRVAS
Outline: as §1

USP54 = USP54 (UniProt Q70EL1)
Sequence of USP54 (Q70EL1 whole entry): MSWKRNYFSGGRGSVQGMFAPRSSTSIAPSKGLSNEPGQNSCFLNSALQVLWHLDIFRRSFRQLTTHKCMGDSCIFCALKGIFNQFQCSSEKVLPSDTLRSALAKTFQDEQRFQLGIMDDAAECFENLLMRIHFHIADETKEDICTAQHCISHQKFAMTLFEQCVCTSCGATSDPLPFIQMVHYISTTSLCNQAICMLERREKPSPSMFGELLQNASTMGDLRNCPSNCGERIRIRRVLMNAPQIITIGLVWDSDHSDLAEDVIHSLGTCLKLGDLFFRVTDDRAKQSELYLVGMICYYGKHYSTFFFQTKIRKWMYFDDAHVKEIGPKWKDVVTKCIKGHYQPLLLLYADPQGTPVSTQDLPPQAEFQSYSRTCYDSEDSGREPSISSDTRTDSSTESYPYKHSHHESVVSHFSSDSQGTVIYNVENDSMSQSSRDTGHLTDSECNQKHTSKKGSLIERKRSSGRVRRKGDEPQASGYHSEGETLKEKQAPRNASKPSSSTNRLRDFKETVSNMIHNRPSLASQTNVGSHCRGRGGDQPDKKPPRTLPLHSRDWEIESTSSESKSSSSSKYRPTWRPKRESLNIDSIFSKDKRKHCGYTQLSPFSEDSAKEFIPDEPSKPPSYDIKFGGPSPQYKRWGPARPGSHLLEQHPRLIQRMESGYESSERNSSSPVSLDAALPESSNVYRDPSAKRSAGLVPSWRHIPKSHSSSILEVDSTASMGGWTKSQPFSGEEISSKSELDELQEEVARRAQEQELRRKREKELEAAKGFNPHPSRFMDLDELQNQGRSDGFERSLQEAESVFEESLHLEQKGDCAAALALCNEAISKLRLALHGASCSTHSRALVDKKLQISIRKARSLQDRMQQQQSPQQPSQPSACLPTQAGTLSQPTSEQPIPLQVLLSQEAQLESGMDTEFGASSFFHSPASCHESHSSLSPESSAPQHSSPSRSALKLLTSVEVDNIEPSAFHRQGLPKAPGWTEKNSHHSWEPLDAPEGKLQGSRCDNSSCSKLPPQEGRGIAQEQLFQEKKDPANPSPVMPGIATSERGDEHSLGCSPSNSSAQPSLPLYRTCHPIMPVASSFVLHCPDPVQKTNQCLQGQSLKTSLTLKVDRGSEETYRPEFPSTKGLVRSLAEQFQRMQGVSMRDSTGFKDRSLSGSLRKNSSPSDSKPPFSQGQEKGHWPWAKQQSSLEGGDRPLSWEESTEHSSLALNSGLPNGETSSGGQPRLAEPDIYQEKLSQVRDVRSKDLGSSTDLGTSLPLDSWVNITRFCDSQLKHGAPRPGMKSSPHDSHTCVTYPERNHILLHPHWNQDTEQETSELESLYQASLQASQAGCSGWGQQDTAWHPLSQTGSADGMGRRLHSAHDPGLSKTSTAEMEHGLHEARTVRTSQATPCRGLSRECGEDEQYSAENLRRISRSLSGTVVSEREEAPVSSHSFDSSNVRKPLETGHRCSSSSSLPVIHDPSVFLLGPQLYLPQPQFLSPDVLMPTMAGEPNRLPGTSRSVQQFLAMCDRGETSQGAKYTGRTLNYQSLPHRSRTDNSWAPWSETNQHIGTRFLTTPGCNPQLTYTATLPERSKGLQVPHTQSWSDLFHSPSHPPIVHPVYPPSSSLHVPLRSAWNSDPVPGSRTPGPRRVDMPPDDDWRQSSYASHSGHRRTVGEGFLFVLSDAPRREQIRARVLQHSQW
Outline: as §1

USP7 = USP7 (UniProt Q93009)
Outline: as §1

USP8 = molecular target: T5, USP8 (UniProt P40818)
T5 sequence (whole entry): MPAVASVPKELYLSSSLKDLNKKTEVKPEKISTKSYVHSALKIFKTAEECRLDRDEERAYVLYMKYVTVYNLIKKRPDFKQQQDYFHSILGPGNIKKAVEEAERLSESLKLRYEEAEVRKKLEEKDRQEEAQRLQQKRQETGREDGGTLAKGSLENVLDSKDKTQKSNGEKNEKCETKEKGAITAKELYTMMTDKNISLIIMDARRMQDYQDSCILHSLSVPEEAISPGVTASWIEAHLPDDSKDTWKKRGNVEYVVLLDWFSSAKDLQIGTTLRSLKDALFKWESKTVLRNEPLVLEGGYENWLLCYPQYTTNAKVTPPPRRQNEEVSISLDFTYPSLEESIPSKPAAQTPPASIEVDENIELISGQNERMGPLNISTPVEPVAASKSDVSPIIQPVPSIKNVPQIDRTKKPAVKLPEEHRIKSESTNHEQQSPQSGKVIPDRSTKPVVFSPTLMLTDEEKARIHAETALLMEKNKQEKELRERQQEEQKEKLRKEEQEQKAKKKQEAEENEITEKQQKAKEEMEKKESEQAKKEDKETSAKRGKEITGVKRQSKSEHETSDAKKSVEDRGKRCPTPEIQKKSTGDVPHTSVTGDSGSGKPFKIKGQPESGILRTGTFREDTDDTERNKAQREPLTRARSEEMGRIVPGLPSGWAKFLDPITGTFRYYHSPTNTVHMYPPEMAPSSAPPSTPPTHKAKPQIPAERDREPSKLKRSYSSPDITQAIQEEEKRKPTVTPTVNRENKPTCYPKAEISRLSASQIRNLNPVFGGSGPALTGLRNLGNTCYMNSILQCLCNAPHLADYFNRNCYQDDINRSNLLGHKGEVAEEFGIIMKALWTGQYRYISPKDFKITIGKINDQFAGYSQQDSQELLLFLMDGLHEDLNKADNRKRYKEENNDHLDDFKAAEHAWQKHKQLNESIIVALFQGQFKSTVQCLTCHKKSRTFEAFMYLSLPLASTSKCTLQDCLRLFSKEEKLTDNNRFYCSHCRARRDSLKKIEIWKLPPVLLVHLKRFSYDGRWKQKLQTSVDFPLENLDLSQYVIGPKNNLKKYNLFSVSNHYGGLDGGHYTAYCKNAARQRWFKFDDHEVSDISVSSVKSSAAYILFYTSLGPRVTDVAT
Outline: as §1

USP9X = USP9X (UniProt Q93008)
Sequence of USP9X (Q93008 whole entry): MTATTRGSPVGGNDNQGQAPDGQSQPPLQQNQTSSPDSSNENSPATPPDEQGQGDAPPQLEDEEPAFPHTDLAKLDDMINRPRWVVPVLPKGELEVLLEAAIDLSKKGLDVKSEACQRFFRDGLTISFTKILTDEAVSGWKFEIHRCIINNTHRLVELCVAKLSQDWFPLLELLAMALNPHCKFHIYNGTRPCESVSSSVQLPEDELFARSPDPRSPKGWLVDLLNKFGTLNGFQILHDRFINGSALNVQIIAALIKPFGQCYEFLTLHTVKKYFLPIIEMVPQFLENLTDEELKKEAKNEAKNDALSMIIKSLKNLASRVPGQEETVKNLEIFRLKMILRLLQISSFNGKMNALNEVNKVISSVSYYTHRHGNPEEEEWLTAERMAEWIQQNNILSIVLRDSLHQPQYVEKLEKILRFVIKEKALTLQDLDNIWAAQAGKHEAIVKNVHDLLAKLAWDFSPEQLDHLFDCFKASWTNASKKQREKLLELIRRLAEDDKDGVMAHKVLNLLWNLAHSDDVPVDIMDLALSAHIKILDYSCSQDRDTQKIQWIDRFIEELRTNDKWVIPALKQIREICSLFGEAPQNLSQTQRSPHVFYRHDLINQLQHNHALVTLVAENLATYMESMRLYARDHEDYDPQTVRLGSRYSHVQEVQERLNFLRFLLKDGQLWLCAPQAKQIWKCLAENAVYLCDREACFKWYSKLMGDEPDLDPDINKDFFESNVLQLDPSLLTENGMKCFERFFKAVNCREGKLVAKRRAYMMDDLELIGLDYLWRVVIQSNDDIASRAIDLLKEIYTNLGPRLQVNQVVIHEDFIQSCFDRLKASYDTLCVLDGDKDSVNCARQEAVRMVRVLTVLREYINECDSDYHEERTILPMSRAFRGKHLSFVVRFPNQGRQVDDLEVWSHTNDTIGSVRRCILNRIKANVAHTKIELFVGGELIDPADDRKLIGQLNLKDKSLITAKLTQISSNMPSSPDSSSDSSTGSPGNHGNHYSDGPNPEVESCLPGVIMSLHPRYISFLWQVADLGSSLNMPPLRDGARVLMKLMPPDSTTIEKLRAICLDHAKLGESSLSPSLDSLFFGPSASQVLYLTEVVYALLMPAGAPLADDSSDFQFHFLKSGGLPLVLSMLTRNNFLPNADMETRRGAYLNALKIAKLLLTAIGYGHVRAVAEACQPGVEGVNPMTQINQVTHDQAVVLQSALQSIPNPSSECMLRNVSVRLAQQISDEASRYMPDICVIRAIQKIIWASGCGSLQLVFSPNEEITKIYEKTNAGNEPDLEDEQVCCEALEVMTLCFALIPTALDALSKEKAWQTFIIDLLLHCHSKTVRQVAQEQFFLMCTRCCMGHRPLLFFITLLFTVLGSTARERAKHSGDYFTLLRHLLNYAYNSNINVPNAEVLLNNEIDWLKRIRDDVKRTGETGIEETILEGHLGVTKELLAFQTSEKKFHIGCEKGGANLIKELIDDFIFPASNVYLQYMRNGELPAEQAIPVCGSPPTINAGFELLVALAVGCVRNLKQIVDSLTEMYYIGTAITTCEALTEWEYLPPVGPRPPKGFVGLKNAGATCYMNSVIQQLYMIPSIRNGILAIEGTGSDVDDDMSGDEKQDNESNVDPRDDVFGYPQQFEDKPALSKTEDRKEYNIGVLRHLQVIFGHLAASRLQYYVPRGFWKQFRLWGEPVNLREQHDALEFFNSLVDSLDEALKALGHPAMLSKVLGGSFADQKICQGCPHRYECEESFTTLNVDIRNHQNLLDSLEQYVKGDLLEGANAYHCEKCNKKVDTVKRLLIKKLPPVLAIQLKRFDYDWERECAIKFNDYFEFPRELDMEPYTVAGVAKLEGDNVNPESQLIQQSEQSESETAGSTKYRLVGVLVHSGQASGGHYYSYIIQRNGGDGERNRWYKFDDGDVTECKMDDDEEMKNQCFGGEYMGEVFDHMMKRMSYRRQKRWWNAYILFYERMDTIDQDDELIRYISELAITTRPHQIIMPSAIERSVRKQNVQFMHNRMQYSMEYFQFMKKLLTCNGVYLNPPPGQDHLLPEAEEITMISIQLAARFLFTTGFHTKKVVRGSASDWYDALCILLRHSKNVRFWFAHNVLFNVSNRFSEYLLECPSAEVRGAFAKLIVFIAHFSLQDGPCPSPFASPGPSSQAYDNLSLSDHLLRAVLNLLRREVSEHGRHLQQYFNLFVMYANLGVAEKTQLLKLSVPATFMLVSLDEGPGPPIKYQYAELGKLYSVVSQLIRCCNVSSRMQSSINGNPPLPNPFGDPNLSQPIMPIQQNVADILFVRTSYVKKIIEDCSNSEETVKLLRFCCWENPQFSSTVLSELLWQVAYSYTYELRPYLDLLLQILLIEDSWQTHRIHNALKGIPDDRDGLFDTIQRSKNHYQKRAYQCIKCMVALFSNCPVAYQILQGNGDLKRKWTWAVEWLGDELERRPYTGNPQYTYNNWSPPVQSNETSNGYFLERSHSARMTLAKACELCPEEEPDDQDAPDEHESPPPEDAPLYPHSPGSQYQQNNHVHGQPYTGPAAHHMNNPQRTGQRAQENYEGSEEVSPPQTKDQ
Outline: as §1

UniProt O00487 = molecular target: UniProt O00487
Sequence of UniProt O00487 (O00487 whole entry): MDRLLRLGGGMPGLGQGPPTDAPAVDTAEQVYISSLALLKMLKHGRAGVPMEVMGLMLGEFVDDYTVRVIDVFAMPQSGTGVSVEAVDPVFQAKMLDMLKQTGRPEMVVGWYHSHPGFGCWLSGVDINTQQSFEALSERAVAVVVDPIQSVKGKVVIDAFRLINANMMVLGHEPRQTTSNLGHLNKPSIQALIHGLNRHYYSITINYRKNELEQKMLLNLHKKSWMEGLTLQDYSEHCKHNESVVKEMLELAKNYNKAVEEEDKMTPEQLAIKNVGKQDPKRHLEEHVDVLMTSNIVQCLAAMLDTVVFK
Outline: as §1

Row | SMILES | log2 ratio of Biotin-Ahx-Ub-VS probe labelling (USP42) | log2 ratio of Biotin-Ahx-Ub-VS probe labelling (USP46) | log2 ratio of Biotin-Ahx-Ub-VS probe labelling (USP47) | log2 ratio of Biotin-Ahx-Ub-VS probe labelling (USP48) | log2 ratio of Biotin-Ahx-Ub-VS probe labelling (USP5) | log2 ratio of Biotin-Ahx-Ub-VS probe labelling (USP54) | log2 ratio of Biotin-Ahx-Ub-VS probe labelling (USP7) | log2 ratio of Biotin-Ahx-Ub-VS probe labelling (USP8) | log2 ratio of Biotin-Ahx-Ub-VS probe labelling (USP9X) | log2 ratio of Biotin-Ahx-Ub-VS probe labelling (UniProt O00487)
1 | O=C(O)C1Cc2ccccc2CN1C(=O)CCl (stereo not given) | -0.449 | -0.111 | -0.301 | -0.543 | -0.0229 | 0.788 | -0.333 | -0.283 | -0.449 | -0.262
2 | C#Cc1cccc(NC(=O)CCl)c1 | 0.466 | -0.0515 | -0.468 | -0.362 | -0.268 | -0.249 | -0.56 | -0.179 | -0.146 | -0.148
3 | CS(=O)(=O)c1ccc(NC(=O)CCl)cc1 | 0.0549 | 0.119 | -0.0487 | -0.946 | 0.0085 | 0.431 | -0.156 | 0.012 | -0.388 | -0.115
4 | Cc1noc(C)c1CNC(=O)CCl | 0.262 | -0.347 | 0.0132 | -0.547 | -0.403 | 1.07 | -0.406 | -1.2 (active) | -0.717 | -0.395
